High-throughput results: PubChem, several laboratories
Shown is part of a subset that was picked to be rich in hits.
Mtb RmlCD inh: blocks M. tuberculosis RmlC and RmlD coupled enzymes | P9WH09+P9WH11 | RmlC+RmlD coupled enzyme assay, percent inhibition; primary screen in compound mixtures | inhibition, % at 3.6 µM | 160,000 tested, 0.03% active | AID 1533; in the data active = inhibition mostly above about 34%, no sharp cut-off
Target sequence (P9WH09 whole entry, looked up): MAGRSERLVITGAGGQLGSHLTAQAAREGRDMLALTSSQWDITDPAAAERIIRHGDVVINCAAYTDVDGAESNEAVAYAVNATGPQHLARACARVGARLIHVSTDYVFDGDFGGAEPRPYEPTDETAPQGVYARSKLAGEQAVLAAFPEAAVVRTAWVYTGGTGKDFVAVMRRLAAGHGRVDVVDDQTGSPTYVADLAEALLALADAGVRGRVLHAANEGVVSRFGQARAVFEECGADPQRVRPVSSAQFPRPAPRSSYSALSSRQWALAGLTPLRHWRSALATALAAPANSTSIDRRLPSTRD
Target sequence (P9WH11 whole entry, looked up): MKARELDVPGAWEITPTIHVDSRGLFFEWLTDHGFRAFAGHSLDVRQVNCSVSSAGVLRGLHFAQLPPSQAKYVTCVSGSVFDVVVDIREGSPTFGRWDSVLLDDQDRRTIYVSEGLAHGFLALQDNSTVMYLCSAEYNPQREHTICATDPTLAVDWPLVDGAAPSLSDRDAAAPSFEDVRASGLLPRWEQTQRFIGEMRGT
YopH PTP inh: inhibitors of Yersinia enterocolitica YopH tyrosine phosphatase | fluorescence Ex485/Em525 | inhibition, % (test concentration not listed) | 140,000 tested, 0.16% active; in the data active = inhibition above about 50%
Large screens that a line does not name were inactive.

CCCc1[nH]nc2c1C(c1ccccc1OCC)C(C#N)=C(N)O2 (stereo not drawn)	none
Cc1ccc(C2CC(c3cccs3)=NN2S(=O)(=O)c2ccc(C)cc2)cc1 (stereo not drawn)	none
O=C1NCCN/C1=C\C(=O)c1cccc(Br)c1	none (no result: YopH PTP inh)
COc1cccc(/C=N/NC(=O)c2cc3c(OC)cccc3[nH]2)c1O	Mtb RmlCD inh 68.7
Cc1[nH]n(-c2ccccc2)c(=O)c1C(C[N+](=O)[O-])c1ccc(Cl)cc1 (stereo not drawn)	YopH PTP inh 75.6
CS(=O)(=O)N1CCC(C(=O)NCc2ccc(Cl)cc2)CC1	none (no result: YopH PTP inh)
CCCCNc1cc(NC(C)=O)cc2cc(OC)c(OC)cc12	YopH PTP inh 80
COc1ccc(-c2nc(C#N)c(N3CCC(C(N)=O)CC3)o2)cc1	YopH PTP inh 89.9
O=C(Cc1cnc2ncnn2c1)N1CCc2c([nH]c3ccccc23)C1c1ccccc1F (stereo not drawn)	none (no result: YopH PTP inh)
COC(=O)C(Cc1c[nH]c2ccccc12)NC(=O)c1cc(-c2ccc(OC)c(OC)c2)oc1C (stereo not drawn)	none
COCCCNC(=O)CCCC(=O)NCCCOC	YopH PTP inh 54.8
O=C(/C(=C(\[O-])c1ccccc1)[n+]1ccc2ccccc2c1)c1ccccc1	YopH PTP inh 69
CC(=O)Nc1sc(N/N=C/c2ccc(C)cc2)nc1-c1ccc(C)cc1	none (no result: YopH PTP inh)
Cn1c(Cc2ccccc2)nnc1SCC(=O)NCCc1ccccc1	none (no result: YopH PTP inh)
CCOc1ccc(-c2nnc3ccc(SCC(=O)Nc4nc5ccccc5s4)nn23)cc1	YopH PTP inh 65.5
COc1ccc(/C=N/Nc2nc(-c3ccc(C)cc3)c(NC(C)=O)s2)cc1OC	none (no result: YopH PTP inh)
O=C(CCC1CCCN(C(=O)c2ccc3[nH]ccc3c2)C1)N1CCN(c2ccccn2)CC1 (stereo not drawn)	none (no result: YopH PTP inh)
COc1ccccc1NC(=O)COc1ccccc1C(=O)Nc1ccccc1	none (no result: YopH PTP inh)
O=C(COC(=O)c1ccc([N+](=O)[O-])s1)Nc1ccccc1	YopH PTP inh 50
COc1ccc(OC)c2[nH]c(C(=O)O)cc12	none (no result: Mtb RmlCD inh)
O=C(/C(=C(\[O-])c1ccccc1)[n+]1ccc2ccccc2c1)c1ccc(Cl)cc1	none
COc1ccc(Cc2nccc3cc(OC)c(OC)cc23)cc1OC	YopH PTP inh 66.8 (no result: Mtb RmlCD inh)
COc1cccc(CN2CCNC(=O)C2CC(=O)NCCOc2cccnc2)c1 (stereo not drawn)	none (no result: YopH PTP inh)
CCOC(=O)c1sc(Nc2ccccc2)nc1C	none (no result: Mtb RmlCD inh)
COc1ccccc1CN1C(=O)c2ccncc2C1=O	none
Cc1cc(C)c2c(N)c(C(=O)N/N=C/c3cccs3)sc2n1	Mtb RmlCD inh 55 (no result: YopH PTP inh)
COC(=O)c1cccc(NC(=O)CN2CCN(Cc3ccccc3)CC2)c1	none
CCOc1ccc(-c2nnc3ccc(SCC(=O)Nc4nc5ccc(C)cc5s4)nn23)cc1	none
COCC(=O)NC1(c2nnnn2CCOC(=O)Nc2ccc(Cl)cc2)CCCCC1	none (no result: YopH PTP inh)
Cc1cc(C)c(NC(=O)COc2ccccc2C(=O)Nc2ccc3c(c2)oc2ccccc23)c(C)c1	Mtb RmlCD inh 98.7
O=C(Nc1ccccc1)c1ccccc1C(=O)N1CCCCC1	none (no result: YopH PTP inh)
O=C1C2=C(c3ccccc31)[N+](=O)[C@@H]1CCCC[C@@H]1N2[O-]	YopH PTP inh 59
O=C(Nc1cccc(NC(=O)C2C3CC4OC(=O)C2C4C3)c1)c1ccccc1 (stereo not drawn)	none (no result: YopH PTP inh)
O=C(O)C1=C[C@H](c2ccc(F)cc2)C[C@H](OCCCCO)O1	none (no result: YopH PTP inh)
c1csc(-c2csc3ncnc(NCCCN4CCOCC4)c23)c1	none (no result: Mtb RmlCD inh)
Cc1ccc(S(=O)(=O)N2CCCC(C(=O)NCc3ccco3)C2)cc1Cl (stereo not drawn)	YopH PTP inh 56.2 (no result: Mtb RmlCD inh)
O=C(NCc1cccnc1)c1ccc(Cl)c(S(=O)(=O)Nc2ccccc2C(=O)NCc2cccnc2)c1	none (no result: YopH PTP inh)
O=C1NCCCC2c3cc(O)c4ccccc4c3OC12N1CCCCC1 (stereo not drawn)	YopH PTP inh 74.5 (no result: Mtb RmlCD inh)
COc1cccc(OCCc2c(C)n[nH]c2C)c1	none
CCC(=O)Oc1ccc2oc(=O)cc(C)c2c1	none
CCO/C=C1\C(=O)N(c2ccccc2)C(=O)c2ccccc21	YopH PTP inh 89.1
